Most compounds without a hit are left out; they make up all but 4.3% or so of the library.
GRIN3A LBD mod: NR3A (human) ligand-binding domain modulation | NR3A LBD differential scanning fluorimetry, Tm shift; 0% = protein alone, 100% = glycine-bound protein | Tm shift relative to glycine control, % at 25 µM | actives 2.5% (n = 340,000);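 active means melting temperature shift of at least 10% of the positive control shift, at one fixed dose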
ADAM10 inh: inhibits human ADAM10; O14672; recombinant ADAM10, EDANS/DABCYL FRET peptide cleavage, 3 h; inhibition, % at 7 µM; actives 0.62% (n = 370,000);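 active means inhibition above a per-campaign cutoff equal to the mean of compounds falling between control-based bounds plus 3 SD, cut at about 20% in these data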;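 further: 0% = DMSO wells while the 100% control is not disclosed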
Target sequence (O14672 214-748 limits assumed): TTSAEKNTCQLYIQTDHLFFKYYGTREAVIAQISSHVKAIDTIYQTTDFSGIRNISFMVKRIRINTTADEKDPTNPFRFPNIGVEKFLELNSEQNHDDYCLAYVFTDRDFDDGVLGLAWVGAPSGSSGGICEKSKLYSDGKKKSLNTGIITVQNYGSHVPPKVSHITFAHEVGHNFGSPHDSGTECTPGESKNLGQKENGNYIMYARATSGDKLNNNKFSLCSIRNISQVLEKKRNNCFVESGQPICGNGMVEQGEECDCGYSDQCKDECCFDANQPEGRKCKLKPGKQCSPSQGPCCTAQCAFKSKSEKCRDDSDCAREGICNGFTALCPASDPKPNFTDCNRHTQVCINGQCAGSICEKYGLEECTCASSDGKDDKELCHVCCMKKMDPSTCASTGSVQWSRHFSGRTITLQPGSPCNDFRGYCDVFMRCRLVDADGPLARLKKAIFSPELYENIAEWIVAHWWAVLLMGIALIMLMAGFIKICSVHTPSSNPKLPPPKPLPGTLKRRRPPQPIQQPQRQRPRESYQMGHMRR
HGIII-sPLA2 inh: Inhibits HGIII-sPLA2 liposome hydrolysis, primary screen. Q9NZ20. QFRET BODIPY PC-A2 liposome hydrolysis, fluorescence. inhibition, % at 12.2 µM. actives 0.56% (n = 370,000). AID 743126;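 active means inhibition above mean plus 3 SD of compounds lying within the high and low control bounds, cut at about 19% in these data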;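 further: 0% = median of test compound wells and 100% = no enzyme DMSO wells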
FAS TE block: blocks the thioesterase domain of human fatty acid synthase | P49327 | recombinant FAS-TE, OMFH fluorogenic substrate, fluorescence endpoint | inhibition, % at 15 µM | actives 0.67% (n = 360,000) | AID 602261;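 active means compounds whose normalised, plate-corrected inhibition of enzyme fluorescence in the single-dose primary screen is 50% or more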;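 further: 0% = DMSO with enzyme and 100% = substrate without enzyme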
ADAM17 inh: ADAM17 inhibition, QFRET primary screen | P78536 | AID 720648 | inhibition, % at 6.95 µM | actives 0.83% (n = 370,000) | recombinant ADAM17, EDANS/DABCYL FRET peptide cleavage;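 active means inhibition above the mean of compounds lying between control limits plus 3 SD, set per campaign, cut at about 8.5% in these data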;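 further: 0% = DMSO-only wells as the low control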
* marks the source's active call; other numbers are inactive results.

What do the screens show for `O=C(c1ccc(F)c(F)c1)N1CCC(Oc2cccnc2)CC1`?
ADAM10 inh: 12.1; HGIII-sPLA2 inh: 6.2; ADAM17 inh: -1.0

How did CCNC(=O)c1cc(S(=O)(=O)N(C)C)c(Cl)cc1Cl do in these assays?
GRIN3A LBD mod: -0.7; ADAM10 inh: -8.1; HGIII-sPLA2 inh: 4.5; FAS TE block: -7.7; ADAM17 inh: -3.4

Results for Cc1cccc2cc(CN(Cc3ccc(F)cc3)C(=O)N(C)C)c3nnnn3c12 ?
GRIN3A LBD mod: 11.9*; ADAM10 inh: -5.7; HGIII-sPLA2 inh: 1.1; FAS TE block: -72.0; ADAM17 inh: -6.2

Results for COC(=O)[C@]12C[C@H](CC(=O)NCCc3ccccc3OC)C(=O)N(Cc3cccc4ccccc34)C1=C[C@H](C(C)(C)C)O[C@@H]2C ?
ADAM10 inh: 15.5; HGIII-sPLA2 inh: -1.1; ADAM17 inh: 4.4

How did COc1cc(C2c3c([nH]c(=O)[nH]c3=O)Nc3ccc4ccccc4c32)ccc1O (configuration not stated) do in these assays?
GRIN3A LBD mod: 26.7*; ADAM10 inh: -77.9; HGIII-sPLA2 inh: -29.2; FAS TE block: -4.7; ADAM17 inh: -29.1

What do the screens show for `COc1ccc(OC)c2c(C)c(C)[nH]c12`?
GRIN3A LBD mod: 10.3*; ADAM10 inh: -3.3; HGIII-sPLA2 inh: 16.7; FAS TE block: -2.0; ADAM17 inh: -1.9

How did Cc1ccccc1C(=O)N[C@H](C(=O)N1CCC[C@H]1C(=O)NCCc1ccccc1Cl)C(C)C do in these assays?
ADAM10 inh: -3.4; HGIII-sPLA2 inh: -1.6; ADAM17 inh: -2.5

How did COc1ccc(Cl)cc1NC(=O)c1cc(-c2ccccc2O)n[nH]1 do in these assays?
GRIN3A LBD mod: 23.9*; ADAM10 inh: 2.4; HGIII-sPLA2 inh: -13.5; FAS TE block: -1.5; ADAM17 inh: 0.0

Results for O=C(NC1CCCCN(Cc2cccc(C(F)(F)F)c2)C1=O)c1ccc(F)c(F)c1 (configuration not stated) ?
ADAM10 inh: 3.5; HGIII-sPLA2 inh: 4.2; ADAM17 inh: -0.4

How did CC(=O)c1ccc(NC(=O)CCC(=O)OCC(=O)c2cccc([N+](=O)[O-])c2)cc1 do in these assays?
GRIN3A LBD mod: 62.1*; FAS TE block: -1.0

How did C=Cc1ccc(C(=O)Nc2nnc(-c3cccnc3)s2)cc1 do in these assays?
ADAM10 inh: -5.8; HGIII-sPLA2 inh: -0.4; ADAM17 inh: 0.1

How did Cn1cnc2c1c(=O)[nH]c(=O)n2Cc1ccccc1 do in these assays?
GRIN3A LBD mod: 10.3*; ADAM10 inh: -1.5; HGIII-sPLA2 inh: -5.5; FAS TE block: -3.9; ADAM17 inh: -2.5

How did O=C(Nc1ccc(F)cc1)Nc1ccccc1NS(=O)(=O)c1cccs1 do in these assays?
GRIN3A LBD mod: 29.7*; ADAM10 inh: 1.1; HGIII-sPLA2 inh: -17.7; FAS TE block: 0.1; ADAM17 inh: 2.3

How did O=C(NCCc1ccccc1)OCc1cn(-c2c(F)cccc2F)nn1 do in these assays?
ADAM10 inh: 0.8; HGIII-sPLA2 inh: 5.6; ADAM17 inh: -11.4

How did COC(=O)CCC/C=C1/SCC(NC(=O)c2ccccc2)C1=O (configuration not stated) do in these assays?
GRIN3A LBD mod: -0.8; ADAM10 inh: 0.8; HGIII-sPLA2 inh: -3.5; FAS TE block: -27.5; ADAM17 inh: 12.0*

Results for Nc1nonc1-n1nnc(C(=O)N/N=C/c2cccc(Cl)c2)c1CN1CCCCCC1 ?
GRIN3A LBD mod: -1.3; ADAM10 inh: 9.1; HGIII-sPLA2 inh: -0.5; FAS TE block: 2.4; ADAM17 inh: -4.0

How did CCOC(=O)CNC(=O)CSc1nnc(-c2ccc(C(C)(C)C)cc2)n1-c1ccc(Cl)cc1 do in these assays?
ADAM10 inh: 12.3; HGIII-sPLA2 inh: -5.6; ADAM17 inh: 8.3

Results for COc1ccc(Br)cc1/C=C/C(=O)Nc1ccc(C)cc1 ?
GRIN3A LBD mod: 19.9*; ADAM10 inh: 15.5; HGIII-sPLA2 inh: -12.7; FAS TE block: 23.6; ADAM17 inh: 7.8

How did Cc1ccc(S(=O)(=O)Nc2cc(=O)[nH]c(SCc3ccccc3Cl)n2)cc1 do in these assays?
GRIN3A LBD mod: -8.0; ADAM10 inh: 9.1; HGIII-sPLA2 inh: 5.2; FAS TE block: -11.3; ADAM17 inh: -64.6

Results for C[C@H](NC(=O)c1nc[nH]c1C(=O)N[C@H](C)c1ccccc1)C(=O)OC(C)(C)C ?
GRIN3A LBD mod: -0.8; ADAM10 inh: 9.7; HGIII-sPLA2 inh: -9.5; FAS TE block: -0.2; ADAM17 inh: 3.8

How did CCNC(=S)Nc1cccc(NC(=O)c2ccccc2O)c1 do in these assays?
GRIN3A LBD mod: 11.0*; ADAM10 inh: -201.5; HGIII-sPLA2 inh: 0.8; FAS TE block: -6.6; ADAM17 inh: -88.1

Results for Cc1cccc(C(C)C)c1NC(=O)COC(=O)c1cccc(S(=O)(=O)N2CCc3ccccc3C2)c1 ?
GRIN3A LBD mod: 21.7*; ADAM10 inh: -0.7; HGIII-sPLA2 inh: -6.5; FAS TE block: -4.7; ADAM17 inh: -1.2

How did CCOc1ccc(NC(=O)CCCN2C(=S)NC(C)(C)CC2C)cc1 (configuration not stated) do in these assays?
GRIN3A LBD mod: 11.9*; ADAM10 inh: -10.1; HGIII-sPLA2 inh: 16.7; FAS TE block: -11.1; ADAM17 inh: -5.8

What do the screens show for `COc1ccc(/C=C/C(=O)NC(=S)Nc2cc([N+](=O)[O-])ccc2O)cc1OC`?
GRIN3A LBD mod: 19.1*; ADAM10 inh: 4.3; HGIII-sPLA2 inh: 4.2; FAS TE block: 5.8; ADAM17 inh: -1.9

What do the screens show for `Cc1ccc(NS(=O)(=O)c2cccc(C(=O)NCc3ccccn3)c2)cc1`?
GRIN3A LBD mod: -1.3; ADAM10 inh: 5.8; HGIII-sPLA2 inh: 0.6; FAS TE block: 0.2; ADAM17 inh: 3.9

How did CCOC(=O)C1=C(C)N=c2s/c(=C\c3ccc(C(=O)O)cc3)c(=O)n2C1c1ccc(OC)cc1OC (configuration not stated) do in these assays?
GRIN3A LBD mod: 429.1*; ADAM10 inh: -4.1; HGIII-sPLA2 inh: 1.6; FAS TE block: 4.9; ADAM17 inh: -2.0

What do the screens show for `CCOC(=O)c1[nH]c2ccc(F)cc2c1NC(=O)c1ccccc1C(=O)O`?
GRIN3A LBD mod: 1.6; ADAM10 inh: -17.1; HGIII-sPLA2 inh: 0.2; FAS TE block: -6.2; ADAM17 inh: -6.5

How did CCCCCCCCN1C(=O)[C@@H](CC(=O)N2CCSCC2)C[C@@]2(C(=O)OC)C1=C[C@H](C(C)(C)C)O[C@@H]2C do in these assays?
ADAM10 inh: 6.4; HGIII-sPLA2 inh: 1.1; ADAM17 inh: -0.3

Results for OCCCCc1nccc2c1[nH]c1ccccc12 ?
GRIN3A LBD mod: 12.1*; ADAM10 inh: inactive; HGIII-sPLA2 inh: -2.3; FAS TE block: -5.1; ADAM17 inh: -363.4

What do the screens show for `O=C(Nc1ccc(Cl)c(Cl)c1)Nc1nnc(-c2ccncc2)s1`?
GRIN3A LBD mod: 12.6*; ADAM10 inh: -24.4; HGIII-sPLA2 inh: 2.3; FAS TE block: 4.8; ADAM17 inh: -9.2

Screens deposited in PubChem BioAssay by several laboratories.
